# Shown are actives, neighbours in structure and some others; about 0.28% of the full set was active somewhere.
# hcGAS inh: blocks human cGAS activity | Q8N884 | recombinant h-cGAS, ATP depletion, Kinase-Glo luminescence | inhibition, % at 12.5 µM | 290,000 tested, 0.081% active | AID 1259398;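 also: 0% = vehicle reaction and 100% = reaction without DNA for no activity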
# Target sequence (Q8N884 whole entry, looked up): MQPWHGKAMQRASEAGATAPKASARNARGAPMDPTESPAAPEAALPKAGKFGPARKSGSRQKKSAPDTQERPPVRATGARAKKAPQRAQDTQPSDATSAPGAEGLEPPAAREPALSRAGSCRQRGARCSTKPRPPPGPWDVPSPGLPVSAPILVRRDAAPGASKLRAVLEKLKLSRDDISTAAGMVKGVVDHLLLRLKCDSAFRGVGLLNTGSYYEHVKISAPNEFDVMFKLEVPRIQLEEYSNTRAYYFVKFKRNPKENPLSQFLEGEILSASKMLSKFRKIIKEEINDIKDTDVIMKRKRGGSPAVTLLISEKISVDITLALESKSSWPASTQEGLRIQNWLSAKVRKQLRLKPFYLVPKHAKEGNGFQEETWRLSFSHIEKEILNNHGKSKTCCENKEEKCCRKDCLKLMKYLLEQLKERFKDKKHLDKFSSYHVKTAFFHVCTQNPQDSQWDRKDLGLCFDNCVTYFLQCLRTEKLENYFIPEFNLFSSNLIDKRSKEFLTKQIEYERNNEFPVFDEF
# NPYLR7 ag: activates Aedes aegypti NPYLR7 receptor. HEK293T NPYLR7/Galpha15, GCaMP6s calcium fluorescence. activation, % at 10 µM. 270,000 tested, 0.15% active; in the data active = activation above about 40%;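 also: 0% = vehicle and 100% = reference agonist at the receptor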
# mcGAS lum: mouse cGAS inhibition by luminescence; Q8C6L5; 160,000 tested, 0.15% active; AID 1259399; recombinant cGAS, Kinase-Glo ATP depletion luminescence; inhibition, % at 12.5 µM;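 also: 0% = negative control wells and 100% = reference inhibitor with no enzyme activity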
# Active calls of the source: *; . = no result given. Rule as the data show it, unless noted: active = inhibition above about 40%; inactive = the rest.
SMILES,hcGAS inh,NPYLR7 ag,mcGAS lum
CCCCCCCCCCCCCCCC(=O)Nc1ccc2[nH]cc(CCN3CCCC3)c2c1,3.5,16.4,-7.4
FC(F)(F)c1cc(-c2ccccc2)nc2ncnn12,-3.5,3.3,-6.6
Nc1c2c(nc3ccccc13)CCCC2,-2.4,-5.5,-2.9
O=C(O)Cc1cc(I)c(Oc2cc(I)c(O)c(I)c2)c(I)c1,68.5*,.,93.9*
FC(F)(F)c1cc(-c2cccs2)nc2ncnn12,-5.0,94.7*,-1.9
CC(C)(C)C1CCc2sc(C(=O)NN3C(=O)NC4(CCCCC4)C3=O)cc2C1 (stereo unspecified),14.1,-0.7,.
CCc1cnc(C)nc1N1CCCC(Nc2ccc3c(c2)OCO3)C1 (stereo unspecified),0.1,.,.
CC(=O)c1ccc2c(c1)[C@@H]1C=CC[C@@H]1[C@H](c1cc3c(cc1Br)OCO3)N2,-11.1,11.0,-2.1
OC[C@H]1OC([S-])[C@H](O)[C@@H](O)[C@@H]1O.[Au+] (stereo partly specified),68.1*,-7.7,57.0*
CCN(CC)CCCC(C)NC(=O)c1cc(-c2ccccc2Cl)nn1-c1ccc(OC)cc1 (stereo unspecified),-2.6,14.1,-4.5
CCCCC(CC)CCC(CC(C)C)OS(=O)(=O)O (stereo unspecified),41.7*,-5.0,.
O=c1c(O)c(-c2ccccc2)oc2cccc(O)c12,-2.1,1.0,.
O=C1/C(=C/c2cc3cc(Br)ccc3o2)Oc2c1ccc(O)c2CN1CCN(CCO)CC1,-2.1,71.9*,-3.5
O=C1NC(=S)SC1=Cc1c(F)cccc1Cl,47.6*,-3.2,.
COc1ccc(CCOC(=O)C2CCCCN2S(=O)(=O)c2ccc3c(c2)CN(C(=O)C(F)(F)F)CC3)cc1OC (stereo unspecified),-5.3,-9.0,-2.7
O=C(Cc1cccs1)NC1CCN(c2ccccc2C(=O)NCc2ccc(F)cc2)CC1,-0.8,-4.8,-4.2
Cc1ccccc1-c1ccc2nnc(-c3cscn3)n2c1,-1.0,4.0,-5.5
COC(=O)c1sc(N)c(C(=O)OC)c1Cn1cc(C(F)(F)F)cc(Cl)c1=O,54.0*,-4.6,-2.5
CCn1cc(C(=O)N2CCN(C(=O)CCC3CCCC3)CC2)c2nn(-c3ccccc3)c(=O)c-2c1,-2.4,0.3,1.5
CC(C)(C)c1ccc2c(c1)OCC(C(=O)Nc1nc(-c3ccncc3)cs1)O2 (stereo unspecified),-4.8,-3.7,-4.8
O=C1NC(=S)S/C1=C/c1cccc(O)c1,-4.3,-1.6,.
CCOC(=O)c1c(-c2ccc(C)cc2)csc1NC(=O)c1cccnc1,-9.4,-3.7,-7.5
COc1ccc(/C=C/C(=O)c2cc(O)ccc2O)cc1,2.3,-6.3,52.7*
COc1ccc(CCNC(=O)c2ccccc2N2CCC(NC(=O)C3CC3)CC2)cc1,-4.9,15.8,-3.9
CC(C)(C)OC(=O)N1CCN(C(=O)c2cc3ccccc3cc2O)CC1,-4.2,3.2,.
SMILES,hcGAS inh,NPYLR7 ag,mcGAS lum
Cc1c(C(=O)NCc2ccc3c(c2)OCCO3)sc(=O)n1Cc1ccccn1,-4.4,14.4,.
Cc1cccc2[nH]c(CCNC(=O)c3cc(C(C)C)on3)nc12,72.6*,3.5,-9.1
Cc1ccsc1-c1nc(CN(C)Cc2cc(-c3ccncc3)no2)c(C)o1,-9.3,-5.5,-12.1
CC(=O)NC1CCN(c2cc(C)c3cc4c(cc3n2)CCC4)CC1,-5.6,6.5,.
O=c1/c(=C\c2ccc(I)cc2)sc2nc(-c3cccs3)nn12,-21.1,5.8,13.1
CCCc1nn2c(N)c(C=C3C=C(Cl)C(=O)C(Cl)=C3)c(=O)nc2s1,25.2,51.3*,52.5*
N#CC(=Cc1ccccc1I)c1ccccn1,-4.4,-0.7,-3.8
COC(=O)Cc1ccc(C(=O)CCl)s1,-3.9,12.9,56.4*
Cc1[nH]n2c(=O)c(C#N)c(-c3ccccc3)nc2c1-c1ccccc1,53.7*,-5.3,.
CCN1CCN(C2=C(c3c(-c4ccccc4)[nH]n(C)c3=O)C(=O)N(c3cc(C)ccc3OC)C2=O)CC1,-9.6,18.5,-5.6
CC(C)CNC(=O)CN(C)C(=O)c1csc(Nc2cc(Cl)ccc2Cl)n1,165.6*,2.7,.
Cc1cc(O)c(CN2CCOCC2)c2c1C(=O)/C(=C/c1cc3ccccc3o1)O2,-1.3,28.5,-3.0
CC(NC(=O)C1c2ccccc2-c2ccccc21)c1nnc2n1CCNCC2 (stereo unspecified),-1.8,2.3,.
Nc1cccc(NC(=O)c2cccc(S(=O)(=O)Nc3cccc(N)c3)c2)c1,-2.7,12.3,-4.5
Cc1cc(C)nc(SCc2cc(=O)c(OC(=O)c3ccccc3Cl)co2)n1,-7.4,-12.9,-4.8
CCCN(Cc1cc(C)ccc1C)CC(O)Cc1ccccc1 (stereo unspecified),-5.3,3.3,62.3*
Cc1ccc(OCc2nc(C(=O)NCCc3ccccn3)cs2)c(C)c1,-7.6,20.9,-7.4
CCNC(=S)N1CCN(C(=O)OCC)CC1,-6.8,.,-5.2
CCN1CCc2c(sc(NC(=O)C3=COCCO3)c2-c2nc3ccccc3s2)C1,38.8,59.9*,.
CCc1ccc(C(NCc2cc(Br)cs2)C(C)C)cc1 (stereo unspecified),-0.7,0.7,.
Cc1noc(C)c1CN(C)C(=O)Cc1cccs1,-9.6,-12.6,.
Cc1cc(C)c2cc3c(cc2n1)CCN3CC(O)CO (stereo unspecified),-2.6,187.5*,.
